Laboratory results as given in PubChem BioAssay AID1159580 (chemical genetic matrix, 2015).
In all, about 5,500 compounds went through this assay and about 2,000 (36%) were called active. Another 18% or so got no clear call; they are omitted. No stated cut-off is given here; in the data, active means normalized growth mostly below about 0.91 (no sharp cut-off); inconclusive means no clear call, values can overlap the other calls; inactive means mostly above about 0.92. The list shows a part of the results.

Assay: chemical genetic growth profiling, strain panel (AID 1159580);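 further: tested at 20 µM; growth read once vehicle control cultures reached saturation at 30 °C; 1 = growth at the plate median or of vehicle wells; lower values mean less growth of the strain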
Details: growth OD

Measured: normalized growth

COc1cc([C@@H]2c3cc4c(c(O)c3C[C@H]3COC(=O)[C@@H]32)OCO4)cc(OC)c1OC
inactive: S. cerevisiae deletion strains, locus YJR043C, strain POL32, hits give low values 0.989 | S. cerevisiae deletion strains, locus YJR075W, strain HOC1, hits give low values 0.996 | S. cerevisiae deletion strains, locus YKL009W, strain mrt4, hits give low values 0.983 | S. cerevisiae deletion strains, locus YKL068W, hits give low values 0.979 | S. cerevisiae deletion strains, locus YKL085W, strain MDH1 (second series), hits give low values 0.973 | S. cerevisiae deletion strains, locus YKL085W, strain MDH1, hits give low values 0.973 | S. cerevisiae deletion strains, locus YKL160W, strain elf1, hits give low values 1 | S. cerevisiae deletion strains, locus YKL190W, strain CNB1, hits give low values 0.986 | S. cerevisiae deletion strains, locus YKR001C, strain vps1, hits give low values 1 | S. cerevisiae deletion strains, locus YKR026C, strain gcn3, hits give low values 0.985 | S. cerevisiae deletion strains, locus YKR091W, strain srl3, hits give low values 0.995 | S. cerevisiae deletion strains, locus YLL001W, strain dnm1, hits give low values 0.991 | S. cerevisiae deletion strains, locus YLL026W, hits give low values 0.993 | S. cerevisiae deletion strains, locus YLL041C, strain sdh2, hits give low values 0.99 | S. cerevisiae deletion strains, locus YLR027C, strain aat2, hits give low values 0.974 | S. cerevisiae deletion strains, locus YLR039C, strain RIC1, hits give low values 0.921 | S. cerevisiae deletion strains, locus YLR058C, strain SHM2, hits give low values 0.982 | S. cerevisiae deletion strains, locus YLR102C, strain apc9, hits give low values 0.976 | S. cerevisiae deletion strains, locus YLR221C, strain rsa3, hits give low values 0.959 | S. cerevisiae deletion strains, locus YLR258W, strain gsy2, hits give low values 1.01 | S. cerevisiae deletion strains, locus YLR262C, strain YPT6 (second series), hits give low values 0.989 | S. cerevisiae deletion strains, locus YLR262C, strain YPT6, hits give low values 0.907 | S. cerevisiae deletion strains, locus YLR268W, strain sec22, hits give low values 1.01 | S. cerevisiae deletion strains, locus YLR320W, strain mms22, hits give low values 0.963 | S. cerevisiae deletion strains, locus YLR330W, strain CHS5, hits give low values 0.981 | S. cerevisiae deletion strains, locus YLR342W, strain FKS1 (second series), hits give low values 0.971 | S. cerevisiae deletion strains, locus YLR342W, strain FKS1, hits give low values 0.983 | S. cerevisiae deletion strains, locus YLR357W, strain rsc2, hits give low values 0.999 | S. cerevisiae deletion strains, locus YLR370C, strain arc18, hits give low values 1 | S. cerevisiae deletion strains, locus YLR371W, strain rom2, hits give low values 0.946 | S. cerevisiae deletion strains, locus YLR384C, strain iki3, hits give low values 0.98 | S. cerevisiae deletion strains, locus YLR418C, strain cdc73, hits give low values 1.01 | S. cerevisiae deletion strains, locus YML016C, strain PPZ1, hits give low values 0.992 | S. cerevisiae deletion strains, locus YML032C, strain rad52, hits give low values 0.991 | S. cerevisiae deletion strains, locus YML120C, strain ndi1, hits give low values 0.998 | S. cerevisiae deletion strains, locus YML124C, strain tub3, hits give low values 0.988 | S. cerevisiae deletion strains, locus YMR058W, strain fet3, hits give low values 0.999 | S. cerevisiae deletion strains, locus YMR078C, strain ctf18, hits give low values 0.995 | S. cerevisiae deletion strains, locus YMR125W, strain sto1, hits give low values 0.986 | S. cerevisiae deletion strains, locus YMR129W, hits give low values 0.984 | S. cerevisiae deletion strains, locus YMR205C, strain PFK2, hits give low values 0.982 | S. cerevisiae deletion strains, locus YMR223W, strain ubp8, hits give low values 0.987 | S. cerevisiae deletion strains, locus YMR231W, strain pep5, hits give low values 0.991 | S. cerevisiae deletion strains, locus YMR263W, strain SAP30, hits give low values 1 | S. cerevisiae deletion strains, locus YMR307W, strain GAS1, hits give low values 1.02 | S. cerevisiae deletion strains, locus YNL067W, strain RPL9B, hits give low values 1.02 | S. cerevisiae deletion strains, locus YNL071W, strain lat1, hits give low values 1.01 | S. cerevisiae deletion strains, locus YNL128W, strain TEP1, hits give low values 0.989 | S. cerevisiae deletion strains, locus YNL153C, strain GIM3, hits give low values 1.03 | S. cerevisiae deletion strains, locus YNL209W, strain ssb2, hits give low values 1 | S. cerevisiae deletion strains, locus YNL233W, strain BNI4, hits give low values 1.04 | S. cerevisiae deletion strains, locus YNL248C, strain rpa49, hits give low values 0.984 | S. cerevisiae deletion strains, locus YNL250W, strain rad50, hits give low values 0.955 | S. cerevisiae deletion strains, locus YNL271C, strain bni1, hits give low values 0.973 | S. cerevisiae deletion strains, locus YNL298W, strain CLA4, hits give low values 0.976 | S. cerevisiae deletion strains, locus YNL307C, strain MCK1, hits give low values 0.992 | S. cerevisiae deletion strains, locus YNL322C, strain KRE1 (second series), hits give low values 1 | S. cerevisiae deletion strains, locus YNL322C, strain KRE1, hits give low values 0.979 | S. cerevisiae deletion strains, locus YNR049C, strain mso1, hits give low values 0.986 | S. cerevisiae deletion strains, locus YNR052C, strain pop2, hits give low values 0.975 | S. cerevisiae deletion strains, locus YOL006C, strain TOP1, hits give low values 1.08 | S. cerevisiae deletion strains, locus YOL012C, strain htz1 0.866 | S. cerevisiae deletion strains, locus YOL147C, strain pex11, hits give low values 0.985 | S. cerevisiae deletion strains, locus YOR001W, strain rrp6, hits give low values 0.957 | S. cerevisiae deletion strains, locus YOR061W, strain CKA2, hits give low values 0.986 | S. cerevisiae deletion strains, locus YOR069W, strain VPS5, hits give low values 0.992 | S. cerevisiae deletion strains, locus YOR070C, strain gyp1, hits give low values 0.987 | S. cerevisiae deletion strains, locus YOR080W, strain dia2, hits give low values 0.98 | S. cerevisiae deletion strains, locus YOR083W, strain WHI5, hits give low values 1.01 | S. cerevisiae deletion strains, locus YOR106W, strain vam3, hits give low values 1 | S. cerevisiae deletion strains, locus YOR136W, strain idh2, hits give low values 0.984 | S. cerevisiae deletion strains, locus YOR144C, strain elg1, hits give low values 0.984 | S. cerevisiae deletion strains, locus YOR184W, strain ser1, hits give low values 0.973 | S. cerevisiae deletion strains, locus YOR265W, strain rbl2, hits give low values 0.992 | S. cerevisiae deletion strains, locus YOR270C, strain vph1, hits give low values 0.98 | S. cerevisiae deletion strains, locus YOR290C, strain snf2, hits give low values 0.987 | S. cerevisiae deletion strains, locus YOR316C, strain cot1, hits give low values 0.983 | S. cerevisiae deletion strains, locus YPL051W, strain arl3, hits give low values 0.965 | S. cerevisiae deletion strains, locus YPL055C, strain LGE1, hits give low values 1.03 | S. cerevisiae deletion strains, locus YPL078C, strain atp4, hits give low values 1.01 | S. cerevisiae deletion strains, locus YPL106C, strain sse1, hits give low values 0.987 | S. cerevisiae deletion strains, locus YPL240C, strain hsp82, hits give low values 0.992 | S. cerevisiae deletion strains, locus YPL241C, strain CIN2, hits give low values 0.987 | S. cerevisiae deletion strains, locus YPR119W, strain clb2, hits give low values 0.979 | S. cerevisiae deletion strains, locus YPR141C, strain kar3, hits give low values 0.979 | S. cerevisiae deletion strains, locus YPR163C, strain tif3, hits give low values 0.97 | S. cerevisiae deletion strains, locus YPR167C, strain met16, hits give low values 0.971 | S. cerevisiae deletion strains, strain wtn01, hits give low values 1 | S. cerevisiae strains, strain wild type, hits give low values 0.99
